# From PubChem BioAssay (NCI)
# The panel holds about 83,000 compounds, 20% with a hit somewhere; the sample as a whole holds those more often.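 Method: cells in 96-well plates; compound added at one concentration; 48 h incubation; percent growth measured; values under 10 scored active.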 Unmarked numbers belong to inactive results. Calls of active or inactive are those of the source.
# Tested on: MDA-MB-468 breast
# Assay: NCI-60 one-dose screen, 48 h (100 = growth as untreated, 0 = no growth, -100 = all killed)
# Conditions: 10 µM unless noted
row,Compound,growth
1,COc1ccccc1[As]=[As]c1ccccc1OC (stereo not given),-94.8% (active)
2,CN1C(=O)C(=Cc2cn(Cc3ccccc3)c3ccccc23)C(=O)N(C)C1=O,-49.5% (active)
3,CCc1ccccc1[C@@H]1C[C@]2(C)CCO[C@@H]2OO1,102%
4,C[C@]12CCc3sc(-c4ccccc4O)nc3C1=CC[C@@H]1[C@@H]2CC[C@]2(C)C(=O)CC[C@@H]12,106%
5,C[C@@]12CCCc3coc(c31)C(=O)c1cc3c(cc12)C(=O)C1=C(NCCS1(=O)=O)C3=O,-65.6% (active)
